Results taken from PubChem BioAssay (NCATS).
Results filed as inconclusive are left out. Activity calls are given as the source filed them. Unless noted, the rule behind the calls is not given here.

What was measured:
[1] = qHTS profiling of the MIPE4 collection as inhibitors of Plasmodium falciparum (3D7) proliferation (AID 743344);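 note: scaled between DMSO vehicle wells and 0.29 µM artemisinin as full inhibition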; settings: P. falciparum 3D7 in erythrocytes, SYBR Green DNA fluorescence, 72 h; at 28.5 µM unless noted
Outline: (§1)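 Erythrocytes infected with P. falciparum (0.3% parasitemia, 2.5% hematocrit) incubated with compounds 72 h at 37 C, 5% CO2. Lysis with saponin/Triton buffer containing SYBR Green I, overnight at room temperature in the dark; DNA fluorescence (485/535 nm) normalised to 0.29 uM artemisinin and DMSO.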

[2] = qHTS profiling of the MIPE4 collection as inhibitors of Plasmodium falciparum (DD2) proliferation (AID 743345); settings: P. falciparum Dd2 in erythrocytes, SYBR Green DNA, 72 h; at 28.5 µM unless noted
Outline: as §1

[3] = qHTS profiling of the MIPE4 collection as inhibitors of Plasmodium falciparum (DD2) proliferation (Rep 2) (AID 743346); settings: P. falciparum Dd2 in erythrocytes, SYBR Green DNA, 72 h; at 28.5 µM unless noted
Outline: as §1

[4] = qHTS profiling of the MIPE4 collection as inhibitors of Plasmodium falciparum (HB3) proliferation (AID 743347);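 note: plate controls were DMSO vehicle wells for no effect and artemisinin wells for full effect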; settings: P. falciparum HB3 in erythrocytes, SYBR Green DNA, 72 h; at 28.5 µM unless noted
Outline: as §1

[5] = High-throughput drug toxicity screening in the BPDCN cell line Gen2.2 (AID 1224824); settings: Gen2.2 BPDCN cells; at 45.8 µM (top of the series) unless noted
Outline: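 Gen2.2 cells, 500 per well in phenol red-free RPMI with 10% FBS, exposed to compounds 48 h at 37 C, 5% CO2; viability by CellTiter-Glo luminescence. Percent activity scaled to DMSO (100%) and 9.2 uM bortezomib final (0%).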

[6] = High-throughput drug toxicity screening in the BPDCN cell line Cal-1 (AID 1224825); settings: Cal-1 BPDCN cell viability, qHTS; at 45.8 µM (top of the series) unless noted
Outline: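 Cal-1 cells, 500 per well in phenol-red-free RPMI with 10% FBS, exposed to compounds for 48 hours at 37C, 5% CO2. Viability read by CellTiter-Glo luminescence; percent activity normalized to DMSO (100%) and 9.2 uM bortezomib final (0%).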

[7] = qHTS assay for measurement of the activity of small molecule inhibitors on Zika virus induced Caspase-3 activity in human iPSC derived neural progenitor cells (hNPCs) (AID 1224857; active = well fitted curve in the direction sought with a large enough effect; an effect the other way counts as inactive or inconclusive; note: % of control where 0% means no effect; nearly all actives have a fitted effect of over 65% in size)
Outline: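 hNPCs seeded 350 cells/well, cultured 16–20 h; compounds added 1 h before ZIKV (2 FFU/cell), 37 C 6 h. Caspase-Glo 3/7 luminescence after 30 min RT; % inhibition from induction scaled to uninfected (0%) and infected (100%) wells.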

[8] = qHTS assay for measurement of the activity of small molecule inhibitors on Zika virus induced Caspase-3 activity in human astrocytoma cells (AID 1224859; active = well fitted curve in the direction sought with a large enough effect; an effect the other way counts as inactive or inconclusive;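 note: plate controls were ZIKV-infected untreated cells for no effect and uninfected cells for full effect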)
Outline: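 Luminescence read-out (Caspase-Glo 3/7, 30 min RT) of caspase activity in SNB-19 cells infected 6 h with ZIKV, 2 FFU/cell, after 1 h compound pretreatment; % inhibition from induction normalised to uninfected (0%) and infected (100%) wells.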

[9] = qHTS Screen of the MIPE 4.0 Collection Against Ewings Sarcoma (RDES) (AID 1259252; active = well fitted curve in the direction sought with a large enough effect; an effect the other way counts as inactive or inconclusive; note: nearly all actives have a fitted effect of over 35% in size; note: potency is the fitted concentration of half-maximal effect)
Outline: (§2)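 Viability screen: 48 h incubation at 37C, 95% humidity, 5% CO2 with serially titrated compound, followed by CellTiter-Glo readout.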

[10] = qHTS Screen of the MIPE 4.0 Collection Against Ewings Sarcoma (TC32) (AID 1259256; active = well fitted curve in the direction sought with a large enough effect; an effect the other way counts as inactive or inconclusive; note: nearly all actives have a fitted effect of over 45% in size; note: potency is the fitted concentration of half-maximal effect)
Outline: as §2

[11] = qHTS profiling for inhibitors of Plasmodium falciparum (HB3) proliferation (AID 743324; active = well fitted curve in the direction sought with a large enough effect; an effect the other way counts as inactive or inconclusive;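 note: 100% = DMSO vehicle wells and 0% = artemisinin-treated control wells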); settings: Plasmodium falciparum HB3 blood-stage proliferation; at 28.7 µM (top of the series) unless noted
Outline: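 P. falciparum HB3 grown in erythrocytes (0.3% parasitemia, 2.5% hematocrit final) with compound for 72 h at 37 C, 5% CO2. Parasite DNA detected by SYBR Green after saponin/triton lysis overnight; normalized to 0.29 uM artemisinin and DMSO.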

[12] = Identifying Small Molecule Inhibitors of Pancreatic Cancer Stem Cells (A2780, Spheroid) (AID 1259357; active = well fitted curve in the direction sought with a large enough effect; an effect the other way counts as inactive or inconclusive;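 note: compound exposure lasted 48 h before the ATP luminescence read; 100% = DMSO treated cells and 0% = wells without cells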); settings: Potency: A2780 spheroid viability
Outline: (§3)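 Pre-formed 14-day tumor spheroids or adherent cells dosed and incubated 48 h, 37C, 5% CO2. Viability assessed by CellTiter-Glo.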

[13] = Identifying Small Molecule Inhibitors of Pancreatic Cancer Stem Cells (SN12C, Spheroid) (AID 1259360; active = well fitted curve in the direction sought with a large enough effect; an effect the other way counts as inactive or inconclusive;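 note: 100% = DMSO-treated cells and 0% = wells without cells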); settings: Potency: SN12C spheroid viability
Outline: as §3

[14] = Identifying Small Molecule Inhibitors of Pancreatic Cancer Stem Cells (A278, Adherent) (AID 1259361; active = well fitted curve in the direction sought with a large enough effect; an effect the other way counts as inactive or inconclusive;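 note: viability read after 48 h compound exposure; 100% = DMSO-treated cells and 0% = cell-free media-only wells; nearly all actives have a fitted effect of over 35% in size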)
Outline: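 Monolayer and spheroid cultures are compared. Spheroids form over 14 days in stem cell medium on hydrogel-coated low-attachment plates, then are exposed to compound for 48 h before CellTiter-Glo luminescence.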

| SMILES | parasite growth, % of DMSO control [1] | parasite growth remaining, % of DMSO control (lower = more inhibition) [2] | parasite growth, % of control (lower = inhibition) [3] | growth, % of control [4] | cell viability, % of control (lower = more cytotoxic) [5] | viability (% of control) [6] | Potency [7] | Potency [8] | Potency [9] | Potency [10] | remaining proliferation (% of control), lower = more inhibition [11] [%] | Potency [12] | Potency [13] | IC50 (viability decrease) [14] |
| --- | --- | --- | --- | --- | --- | --- | --- | --- | --- | --- | --- | --- | --- | --- |
| CCC(=O)OCC(=O)[C@@]1(OC(=O)CC)[C@@H](C)C[C@@H]2[C@H]3CCC4=CC(=O)C=C[C@]4(C)[C@@]3(F)[C@@H](O)C[C@@]21C | 12% | 64.4% | 39.1% | 48.2% | 17.4% | 15% | inactive | inactive | inactive | inactive | – | – | – | – |
| CO[C@H]1C=CO[C@@]2(C)Oc3c(C)c(O)c4c(O)c(c(C=NN5CCN(C)CC5)c(O)c4c3C2=O)NC(=O)C(C)=CC=C[C@H](C)[C@H](O)[C@@H](C)[C@@H](O)[C@@H](C)[C@H](OC(C)=O)[C@H]1C | 5.51% [at 5.51 µM] | 11.4% [at 5.51 µM] | 10.3% [at 5.51 µM] | 3.06% [at 5.51 µM] | 73% [at 15.3 µM] | 41.4% [at 15.3 µM] | inactive | inactive | inactive | – | – | – | – | – |
| CN(C)N=Nc1nc[nH]c1C(N)=O | 86.1% | 94.4% | 87.6% | 61.9% | 123% | 121% | inactive | inactive | 18.7 µM (active) | inactive | – | – | – | – |
| N#Cc1ccc(Oc2ccc3c(c2)COB3O)cc1 | 35.7% | 91.9% | 38.3% | 24.2% | 210% | 98.9% | inactive | inactive | inactive | inactive | – | – | – | – |
| CCCCOCCOc1nc(-c2ccc(C(=O)O)c(F)c2)sc1C | 81.5% | 98.4% | 80.5% | 85% | 594% | 73.8% | inactive | inactive | 20.9 µM (active) | – | 57 | inactive | inactive | inactive |
| CCC(c1ccc(O)cc1)C(CC)c1ccc(O)cc1 (centres undefined) | 84.9% | 90% | – | 106% | 149% | 104% | inactive | inactive | 0.743 µM (active) | – | – | – | – | – |
| Cc1cc(C(C)Nc2ccccc2)c2nc(N3CCOCC3)cc(=O)n2c1 (centres undefined) | 11.8% | 71.3% | 31.1% | 15.4% | 47.8% | 62.3% | inactive | inactive | 23.5 µM (active) | 23.5 µM (active) | – | – | – | – |
| O=C(Nc1ccccc1)Nc1ccc(-c2ccc(C(=O)[C@H]3CCC[C@H]3C(=O)O)cc2)cc1 | 29% | 78.7% | 32% | 51.7% | 28.8% | 107% | inactive | inactive | 14.8 µM (active) | – | – | – | – | – |
| CN(C)CCOc1cc(-c2cn[nH]c2)ccc1NC(=O)C1COc2ccccc2O1 (centres undefined) | 29.9% | 61.4% | 32.4% | 38.6% | 73.4% | 34.9% | inactive | inactive | 14.8 µM (active) | 11.8 µM (active) | – | – | – | – |
